This excerpt belongs to a sample that is enriched for hits.
ALOX12 inh – Primary qHTS assay for inhibitors of human arachidonate 12S-lipoxygenase (ALOX12): Round 2 | Polyunsaturated fatty acid lipoxygenase ALOX12 (Homo sapiens), P18054 | purified 12hLO, xylenol orange hydroperoxide absorbance | Potency, µM (doses to about 108 µM), inactives show at the top dose activity change, negative = inhibition, usual class: inhibitors | 580,000 tested, 1.1% active | AID 1671190, 2021; note: % is set by controls: 0 for no effect and ±100 for the full control effect
Target sequence (P18054 whole entry, looked up): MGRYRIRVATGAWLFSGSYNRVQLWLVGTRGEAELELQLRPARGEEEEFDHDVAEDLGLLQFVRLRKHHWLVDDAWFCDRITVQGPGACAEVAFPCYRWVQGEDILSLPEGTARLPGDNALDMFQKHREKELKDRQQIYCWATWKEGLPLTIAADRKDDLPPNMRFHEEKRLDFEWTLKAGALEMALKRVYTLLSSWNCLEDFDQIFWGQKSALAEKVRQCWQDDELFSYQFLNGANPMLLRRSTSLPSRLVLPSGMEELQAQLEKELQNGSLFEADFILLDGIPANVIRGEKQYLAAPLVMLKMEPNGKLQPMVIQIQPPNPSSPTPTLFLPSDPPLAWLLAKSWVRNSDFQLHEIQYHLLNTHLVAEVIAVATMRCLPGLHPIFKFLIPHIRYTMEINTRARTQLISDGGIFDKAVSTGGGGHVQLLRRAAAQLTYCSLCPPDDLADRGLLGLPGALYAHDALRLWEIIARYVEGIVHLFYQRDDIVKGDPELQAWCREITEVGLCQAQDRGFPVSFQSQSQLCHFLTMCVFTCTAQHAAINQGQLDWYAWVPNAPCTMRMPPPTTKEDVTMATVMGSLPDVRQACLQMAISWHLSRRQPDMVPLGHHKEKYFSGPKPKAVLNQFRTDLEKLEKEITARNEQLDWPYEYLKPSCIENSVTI
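Hydroperoxide product was detected by ferrous iron/xylenol orange as the 573 to 405 nm absorbance ratio. Arachidonic acid at 40 uM (final) was turned over for 30 min at room temperature by 150 nM human 12hLO, pH 7.0 Hepes buffer, after 15 min compound preincubation.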
Glioma ERSR ind – qHTS for Inducers of the Endoplasmic Reticulum Stress Response (ERSR) in Human Glioma: qHTS; 420,000 tested, 0.02% active; U87-MG GRP78 promoter luciferase reporter, 16 h; Potency, µM, for the others: at the top dose activation, hits mostly activators; note: series mostly up to about 76 µM; % of control where 0% means no effect; nearly all actives have a fitted effect of over 35% in size
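Stably transfected U87-MG human glioma cells carrying a GRP78-based luminescent sensor were seeded at 1000 cells/well, pin-dosed with compounds and incubated 16 h. Luciferase reagent was then added, and end-point luminescence was read after 10 min at room temperature.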
VDR inhibitor – Inhibitors of the vitamin D receptor (VDR): qHTS; 400,000 tested, 0.93% active; Potency, µM, for the others: max response, negative = inhibition, most hits filed as inhibitors; Vitamin D3 receptor (Homo sapiens), P11473; AID 504847, 2011; VDR-SRC2-3 peptide fluorescence polarization, 2 h; note: % is set by controls: 0 for no effect and ±100 for the full control effect
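Inhibition of the VDR/SRC2-3 peptide interaction is quantified by fluorescence polarization. Compounds (23 nl, pintool) incubate with the reagents for 2 hours at ambient room temperature.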
Sfp inh – qHTS Assay for Inhibitors of Bacillus subtilis Sfp phosphopantetheinyl transferase (PPTase). 310,000 tested, 3.5% active. 4'-phosphopantetheinyl transferase ffp (Bacillus subtilis), Q9F4F7. Potency, µM, inactives show largest response in the series, negative = inhibition, actives largely listed as inhibitors. Biochemical Sfp PPTase activity, qHTS;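 note: the enzyme is Sfp with the accession as filed and its product quenches rhodamine fluorescence; 0% = enzyme reaction without inhibitor and -100% = no enzyme wells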
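Step 1, compound plus 15 nM Sfp-PPTase, 15 min, room temperature. Step 2, add rhodamine-CoA (5 uM) and BHQ-2-YbbR (12.5 uM). Step 3, read 525/598 nm fluorescence at 0 and 30 min.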
G9a inh – qHTS Assay for Inhibitors of Histone Lysine Methyltransferase G9a | Histone-lysine N-methyltransferase EHMT2 (Homo sapiens), Q96KQ7 | G9a H3K9 monomethylation, AlphaScreen, 2 h | Potency, µM (top dose mostly 102 µM), without a hit: at the highest dose activity, negative = inhibition, most hits filed as inhibitors | 350,000 tested, 8.8% active; note: % is set by controls: 0 for no effect and ±100 for the full control effect; nearly all actives have a fitted effect of over 75% in size
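AlphaScreen read-out: biotin-H3K9 peptide (500 nM) methylation by 20 nM enzyme with 20 uM SAM, 2 h at room temperature after 15 min compound preincubation; anti-monomethyl H3K9 antibody plus donor/acceptor beads, 10 min dark.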
* = called active by the depositor; ? = inconclusive; nt = no result given; ! = not active in a repeat; [ ] = another dose, or the depositor's remark. Calls come from the whole dose curve; as a rule, active = well fitted curve in the direction sought with a large enough effect; inconclusive = small, poorly fitted or top-dose-only effect, or another doubt; inactive = no such curve, though single readings can be large; an effect the other way counts as inactive or inconclusive. Potency is the fitted concentration of half-maximal effect.

SMILES	ALOX12 inh	Glioma ERSR ind	VDR inhibitor	Sfp inh	G9a inh
Cn1nc(C(=O)Nc2ncc(Cc3ccc(Cl)cc3)s2)ccc1=O	33%	nt	nt	nt	nt
N#Cc1cccc(CNC(=O)c2nccnc2N)c1	-3%	nt	nt	nt	nt
CN1CCc2nc3sc(C(=O)c4ccc(Cl)cc4)c(N)c3cc2C1	35µM*	nt	nt	nt	nt
O=C(NCc1ccccc1Cl)c1ccccc1-c1ccccc1	-15%	nt	nt	nt	nt
O=C1C(=C(c2ccccc2)c2ccccc2)C(Cl)C(Cl)(Cl)c2ccccc21 (configuration not stated)	10µM*	nt	nt	nt	nt
Cc1c2c(=O)n(-c3ccc(F)cc3)[nH]c2cc(=O)n1Cc1ccccc1	11µM*	nt	nt	nt	nt
COC(=O)C(C)Oc1ccc2c(C)c(-c3ccc(OC)cc3)c(=O)oc2c1 (configuration not stated)	8%	nt	nt	nt	nt
CC(=O)N1CCN(c2nc(CC(C)C)c3c(c2C#N)CCCC3)CC1	10%	nt	nt	nt	nt
Cc1ncc(CN2CCC(C(=O)Nc3cccc(-c4cc5ccccc5[nH]4)c3)CC2)cn1	9%	nt	nt	nt	nt
NCc1ccc2[nH]c(=O)[nH]c2c1	4%	-5%	?	23%	?
O=C(NCc1n[nH]c(=S)n1-c1ccc(Cl)c(Cl)c1)c1ccco1	?	-1%	1%	-12%	8%[12.7 µM]
Cc1ccc(/C=N/NC(=O)C2CC2)s1	0%	nt	nt	nt	nt
CC(C)c1ccc(NC(=O)C(c2ccccc2)N(Cc2ccco2)C(=O)CC2NC(=O)NC2=O)cc1 (configuration not stated)	-15%	-3%	-16%	-9%	14µM*
Cc1ccc(-c2n[nH]c(=S)c3ccccc23)cc1S(=O)(=O)NCC1CCCO1 (configuration not stated)	?	-4%	6%	6%	22µM*
CCC1S/C(=N/N=C/c2ccco2)N(Cc2ccccc2)C1=O (configuration not stated)	?	1%	-16%	?	nt
O=C1NC(=S)S/C1=C\c1ccc(SCc2ccco2)o1	nt	-3%	45µM*	20µM*	10µM*
CCOc1ccccc1C(=O)NC1CCN(c2cc(-c3ccc(OC)cc3)[nH]n2)C1 (configuration not stated)	67%	nt	nt	nt	nt
COc1ccc(/C=C/c2ccc3ccccc3n2)cc1OC	28µM*	-10%	nt	nt	nt
COc1ccc(C(=O)N2CCC3(CC2)NC(=O)N(c2ccc(F)cc2)N3)cc1F	2µM*	nt	nt	nt	nt
COc1ccc(-n2cnnc2SCC(=O)Nc2cc(S(=O)(=O)N3CCCCC3)ccc2C)cc1	-2%	-5%	-5%	6%	8%[59 µM]
CCCCN(C)CC(O)Cn1cc(/C=C/C(=O)c2cccs2)c2ccccc21 (configuration not stated)	nt	-2%	-12%	20µM*	7%[59 µM]
CCOC(=O)CSc1nnc(NC(=O)c2cc([N+](=O)[O-])cc([N+](=O)[O-])c2)s1	0%	-4%	?	-5%	25µM*
COc1cc(CN2CCC(Cc3ccccc3)CC2)cc(OC)c1OC	?	-5%	-19%	-20%	nt
COc1ccc(CC(=O)OCC(=O)Nc2ncc(Cl)c(C)c2Cl)cc1	11µM*	1%	1%	nt	?
CC1=N/C(=C\c2ccc([N+](=O)[O-])cc2)C(=O)N1c1cc(Cl)ccc1C	-19%	-2%	-20%	56µM*	?
SMILES	ALOX12 inh	Glioma ERSR ind	VDR inhibitor	Sfp inh	G9a inh
COc1cc2c(C#N)c(N3CCN(C)CC3)nc(N)c2c(N)n1	6%	nt	nt	8%	50µM*
Cc1ccc(C(=O)/C=C/c2ccc(-c3cc(Cl)ccc3Cl)o2)cc1	5µM*	nt	nt	nt	nt
Cc1cccc(N2CCN(C(=O)CN3C(=O)NC(C)(C)C3=O)CC2)c1C	0%	7%	0%	9%	nt
COc1ccc(Br)cc1/C=C/C(=O)NCC(=O)O	-10%	9%	-21%	15%	0%
O=C(COC(=O)C1CCN(S(=O)(=O)c2c(Cl)cccc2Cl)CC1)NCc1ccco1	8%	-4%	2%	nt	50µM*
COc1cc(OC)cc(C(=O)N2CCN(Cc3ccccc3C(F)(F)F)CC2)c1	?	-3%	7%	?	7.9µM*
O=S(=O)(NCC(c1cccnc1)N1CCN(c2ccc(F)cc2)CC1)c1cc(F)ccc1F (configuration not stated)	21%	-2%	1%	nt	nt
OC(CNCC1CCCO1)COc1ccc(OCC(O)CNCC2CCCO2)cc1 (configuration not stated)	nt	-4%	12%	9%	2%[59 µM]
CCOC(=O)CSc1nnc([C@H](Cc2ccccc2)NC(=O)OC(C)(C)C)o1	0%	5%	9%	0%	-26%[59 µM]
O=C(Nc1ccc2cccnc2c1)c1ccc(Br)cc1	12%	4%	-23%	-10%	23%[0.501 µM]
COc1ccccc1/C=C1/SC(=S)N(C(C)C(=O)NC2C=CS(=O)(=O)C2)C1=O (configuration not stated)	?	5%	-19%	-7%	45µM*
O=S(=O)(NC1CCCCC1Nc1ccc(Cl)cc1)c1ccccc1 (configuration not stated)	-10%	-5%	11%	27%	16%[59 µM]
Cc1cccc(C(=O)NCC(c2ccco2)N2CCc3ccccc32)c1 (configuration not stated)	?	-1%	0%	nt	-5%[2.33 µM]
O=C(CCS(=O)(=O)c1ccc2c(c1)CCN2C(=O)C1CC1)NC1CCCCCC1	2%	nt	nt	nt	nt
N#CC(C(=O)CSc1ccc2c(c1)OCCO2)c1nc(-c2ccccc2)cs1 (configuration not stated)	10µM*	nt	nt	nt	nt
O=C(O)CCC(=O)Nc1ccc(SSc2ccc(NC(=O)CCC(=O)O)cc2)cc1	?	-5%	?	18µM*	?
Cc1sc(NC(=O)/C=C/c2ccco2)c(C(=O)O)c1C	0%	1%	5%	-22%	45µM*
C=C(C(=O)c1ccccc1)C(C)CC(=O)c1ccccc1 (configuration not stated)	-8%	-11%	79µM*	-6%	106%[59 µM]
COc1ccc2nc([C@H]3CCN(Cc4ccc5c(c4)OCO5)C3)[nH]c2c1	-11%[176 µM]	nt	nt	nt	nt
O=C(CSc1nc2ccc(Cl)cc2[nH]1)NC1CCCC1	?	-2%	0%	-1%	25µM*
O=c1c2ccccc2c(=O)n(-c2ccccc2)n1-c1ccccc1	-4%	-2%	-5%	nt	nt
CCCC(C1=C(O)CC(C)(C)CC1=O)C1C(=O)CC(C)(C)CC1=O (configuration not stated)	?	-4%	-12%	-29%	28µM*
COc1ccc(NC(=O)CN2C(=O)c3ccccc3S2(=O)=O)cc1S(=O)(=O)N1CCOCC1	-18%	-3%	8%	nt	50µM*

Screening results deposited in PubChem by National Center for Advancing Translational Sciences (NCATS).
